The values that follow come from PubChem BioAssay (EPA / NIEHS).

The target in assay [1] is Hepatocyte nuclear factor 3-beta (Homo sapiens) (UniProt Q9Y261). The assay can be described thus: ATG_FoxA2_CIS: Attagene CIS-FACTORIAL HepG2 Assay for human Forkhead box A2 (FOXA2) (AID 2282942). The following applies: HepG2 cis-reporter transcription factor activity, 24 h; actives raise or lower the signal. The method in brief:
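HepG2 transiently transfected with a multiplexed cis-promoter reporter library read endogenous FOXA2 activity. After 24 h compound exposure, reporter mRNA was quantified by RT-PCR, HpaI digestion and capillary electrophoresis. Bidirectional fit against DMSO.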

In assay [2] the target is Heat shock factor protein 1 (Homo sapiens) (UniProt Q00613). The assay can be described thus: ATG_HSE_CIS: Attagene CIS-FACTORIAL HepG2 Assay for human Heat Shock Transcription Factor 1 (HSE) (AID 2282953). The following applies: HepG2 HSE cis-reporter, Attagene RNA transcription; actives raise or lower the signal. The procedure, abridged: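 Read-out: fluorescence of reporter-specific RT-PCR fragments separated by capillary electrophoresis. HepG2 carrying transfected cis-element reporter units; 24 h dosing; activity fitted in both directions relative to DMSO baseline.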
Heat shock factor protein 1 (Homo sapiens), sequence (Q00613 whole entry, looked up, the tested form may be a part): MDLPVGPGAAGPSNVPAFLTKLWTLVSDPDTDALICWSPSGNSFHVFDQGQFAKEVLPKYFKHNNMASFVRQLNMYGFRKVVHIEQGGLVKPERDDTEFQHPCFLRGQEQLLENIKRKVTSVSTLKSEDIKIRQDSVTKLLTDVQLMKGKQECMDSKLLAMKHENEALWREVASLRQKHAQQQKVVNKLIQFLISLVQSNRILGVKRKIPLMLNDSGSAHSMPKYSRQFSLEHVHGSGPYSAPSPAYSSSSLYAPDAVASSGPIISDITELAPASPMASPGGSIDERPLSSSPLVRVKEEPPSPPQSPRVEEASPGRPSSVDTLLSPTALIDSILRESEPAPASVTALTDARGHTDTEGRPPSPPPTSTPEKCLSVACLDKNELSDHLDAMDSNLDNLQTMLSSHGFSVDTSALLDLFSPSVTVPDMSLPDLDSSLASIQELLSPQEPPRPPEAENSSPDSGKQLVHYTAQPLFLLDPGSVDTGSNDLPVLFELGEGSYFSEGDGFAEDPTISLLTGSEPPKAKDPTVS

Assay [3] is described as follows: ATG_RORE_CIS: Attagene CIS-FACTORIAL HepG2 Assay for human RAR-related Orphan Receptor Element (RORE) (AID 2282959). Particulars: HepG2 Attagene cis-factorial RORE reporter, mRNA; actives raise or lower the signal. The procedure, abridged:
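HepG2 cells carrying transiently transfected cis-regulated reporter units; RORE-driven reporter mRNA quantified 24 h post-dosing by RT-PCR, 6-FAM primer extension, HpaI digestion and capillary electrophoresis. Bidirectional fit versus DMSO.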

A short description of assay [4]: ATG_Sox_CIS: Attagene CIS-FACTORIAL HepG2 Assay for human SRY-box transcription factor (SOX) (AID 2282960). Particulars: HepG2 Attagene cis-factorial SOX reporter, mRNA; actives raise or lower the signal. The method in brief:
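HepG2 cells transiently transfected with multiple cis-regulated reporter units, then dosed for 24 h. Reporter mRNA quantified by RT-PCR, fluorescent labelling, HpaI digestion and capillary electrophoresis; bidirectional fit versus DMSO.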

Assay [5] has as its target Transcription factor Sp1 (Homo sapiens) (UniProt P08047). The assay can be described thus: ATG_Sp1_CIS: Attagene CIS-FACTORIAL HepG2 Assay for human Specificity Protein 1 (Sp1) (AID 2282961). Particulars: HepG2 Sp1 cis-reporter transcription, actives raise or lower the signal. The procedure, abridged:
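HepG2 cells transiently transfected with multiplexed cis-regulated reporter constructs, chemical exposure 24 h. Reporter mRNA quantified by RT-PCR with capillary electrophoresis; bidirectional fit relative to DMSO.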

Assay [6] in a line: ATG_SREBP_CIS: Attagene CIS-FACTORIAL HepG2 Assay for human Sterol Regulatory Element Binding (SREBP) (AID 2282962). The following applies: HepG2 Attagene cis-factorial SREBP reporter, mRNA; actives raise or lower the signal. The procedure, abridged:
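Endogenous factor activity is measured in HepG2 through multiplexed reporter units under cis-element control. Following a 24 h incubation, reporter transcripts are reverse-transcribed, PCR-amplified and sized by capillary electrophoresis; activity is fitted in both directions relative to DMSO.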

The target in assay [7] is Signal transducer and activator of transcription 3 (Homo sapiens) (UniProt P40763). The assay can be described thus: ATG_STAT3_CIS: Attagene CIS-FACTORIAL HepG2 Assay for human Signal Transducer and Activator of Transcription 3 (STAT3) (AID 2282963). The following applies: HepG2, Attagene cis-factorial STAT3 reporter transcription; actives raise or lower the signal. The method in brief:
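HepG2, MRTU-transfected, 24 h dosing. RNA → RT → PCR → FAM label → HpaI → CE. Bidirectional fit vs DMSO.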

A short description of assay [8]: ATG_TA_CIS: Attagene CIS-FACTORIAL HepG2 Assay for human TA Basal Promoter (AID 2282964). Particulars: HepG2 Attagene CIS-factorial TA basal promoter reporter; actives raise or lower the signal. The procedure, abridged: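 Transfected HepG2, 24 h compound exposure; RNA → RT-PCR → FAM primer extension → HpaI cut → CE fluorescence. Gain/loss-of-signal fitted against DMSO negative control. Background-control readout.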

The nature of assay [9]: ATG_TCF_b_cat_CIS: Attagene CIS-FACTORIAL HepG2 Assay for human T-Cell-Factor with beta-catenin (TCF/b-cat) (AID 2282965). The following applies: HepG2 TCF/beta-catenin cis-reporter transcription, actives raise or lower the signal. The method in brief: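 HepG2 cells transiently transfected with multiple cis-promoter-regulated reporter transcription units, so endogenous transcription factor activity is measured. Reporter mRNA read 24 hours after dosing by RT-PCR, fluorescent labelling and capillary electrophoresis; bidirectional fitting against DMSO.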

Assay [10] can be described thus: ATG_TAL_CIS: Attagene CIS-FACTORIAL HepG2 Assay for human TAL Basal Promoter (AID 2282966).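 Further: background control endpoint measuring basal TAL promoter reporter mRNA not a specific factor.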 Particulars: HepG2 Attagene cis-factorial TAL promoter reporter; actives raise or lower the signal. The procedure, abridged:
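Background-control endpoint: basal TAL promoter reporter transcripts in transiently transfected HepG2, measured 24 h after dosing. Read-out by RT-PCR with fluorescent primer extension and capillary electrophoresis; gain or loss of signal fitted relative to DMSO.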

Assay [11] in a line: ATG_VDRE_CIS: Attagene CIS-FACTORIAL HepG2 Assay for human Vitamin D Receptor Element (VDRE) (AID 2282968). Particulars: HepG2 VDRE cis-reporter transcription, actives raise or lower the signal. The method in brief:
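Steps: transfect HepG2 with multiple reporter transcription units; dose chemicals 24 h; isolate RNA; RT-PCR; label with 6-FAM primer extension; HpaI digest; capillary electrophoresis. Curves fitted both directions against DMSO.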

Assay [12] has as its target Transcriptional activator Myb (Homo sapiens) (UniProt P10242). The assay can be described thus: ATG_Myb_CIS: Attagene CIS-FACTORIAL HepG2 Assay for human Myeloblastosis (Myb) Proto-Oncogene Transcription Factor (AID 2282986). The following applies: HepG2 Attagene CIS-FACTORIAL Myb reporter transcription; actives raise or lower the signal. The method in brief: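 Transiently transfected HepG2 cells carrying a multiplexed cis-promoter reporter set report endogenous Myb activity after 24 h compound exposure. Reporter mRNA is read by RT-PCR with capillary electrophoresis of fluorescent products, fitted bidirectionally against DMSO.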

The target in assay [13] is Nuclear respiratory factor 1 (Homo sapiens) (UniProt Q16656). In words: ATG_NRF1_CIS: Attagene CIS-FACTORIAL HepG2 Assay for human Nuclear Respiratory Factor 1 (NRF1) Orphan Gene (AID 2282987). Particulars: HepG2 NRF1 cis-element reporter, Attagene multiplex; actives raise or lower the signal. The procedure, abridged:
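HepG2 cells transiently transfected with multiple cis-regulated reporter units, exposed 24 h. Reporter mRNAs measured by RT-PCR, fluorescent labelling, HpaI digestion and capillary electrophoresis; bidirectional fitting against DMSO.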

Assay [14] can be described thus: ATG_NFI_CIS: Attagene CIS-FACTORIAL HepG2 Assay for human Nuclear Factor I (NFI) (AID 2282989). The following applies: HepG2 cis-regulatory reporter, NFI response element transcription; actives raise or lower the signal. The method in brief:
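Read-out: reporter mRNA via RT-PCR plus capillary electrophoresis with fluorescence detection. Transiently transfected HepG2 (endogenous TF activity on cis promoters), 24 h compound exposure; gain or loss of signal fitted against DMSO.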

Assay [15] addresses Myc proto-oncogene protein (Homo sapiens) (UniProt P01106). The assay can be described thus: ATG_Myc_CIS: Attagene CIS-FACTORIAL HepG2 Assay for human Myelocytomatosis (Myc) Proto-Oncogene Transcription Factor (AID 2282990). Particulars: HepG2, Attagene cis-reporter transcription factor activity; actives raise or lower the signal. The procedure, abridged: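 HepG2 cells transiently transfected with multiple cis-promoter-driven reporter transcription units, so endogenous TF activity is read. After 24 h compound exposure, reporter mRNA was quantified by RT-PCR, 6-FAM labelling, HpaI digestion and capillary electrophoresis; bidirectional fit versus DMSO.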

The nature of assay [16]: ATG_NRF2_ARE_CIS: Attagene CIS-FACTORIAL HepG2 Assay for human Nuclear Factor Erythroid 2 Related Factor 2 (NFR2) response to Antioxidant Response Elements (ARE) (AID 2282992).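 On AC50: reporter mRNA level measured by RT-PCR and capillary electrophoresis fluorescence.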 Particulars: HepG2 Attagene ARE/NRF2 reporter, transcription factor activity; actives raise or lower the signal. The method in brief:
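Endogenous transcription factor activity in human liver HepG2 cells is tracked via a cis-element-driven reporter within a multiplexed set. mRNA induction is read by RT-PCR and capillary electrophoresis after 24 h, with DMSO as baseline.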

A short description of assay [17]: ATG_Oct_MLP_CIS: Attagene CIS-FACTORIAL HepG2 Assay for human Octamer-Binding Transcription Factor (Oct) (AID 2282993). The following applies: HepG2 Attagene cis-factorial Oct reporter, mRNA; actives raise or lower the signal. The method in brief: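 Read-out: reporter mRNA via RT-PCR plus capillary electrophoresis of 6-FAM-labelled fragments. Transiently transfected HepG2, 24 h exposure, endogenous TF activity on cis elements. Gain or loss of signal fitted relative to DMSO.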

In assay [18] the target is Cellular tumor antigen p53 (Homo sapiens) (UniProt P04637). In words: ATG_p53_CIS: Attagene CIS-FACTORIAL HepG2 Assay for human p53 Transcription Factor (AID 2282994). Particulars: HepG2 p53 cis-element reporter, Attagene mRNA; actives raise or lower the signal. The method in brief:
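Steps: transfect HepG2 with multiplexed cis reporter constructs; dose chemicals 24 h; extract RNA, reverse-transcribe, PCR-amplify reporter sequences; FAM-label, HpaI-digest, resolve fragments by CE. Activity fitted both directions relative to DMSO.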

Assay [19] addresses Nuclear receptor subfamily 1 group I member 2 (Homo sapiens) (UniProt O75469). The assay can be described thus: ATG_PXR_TRANS: Attagene TRANS-FACTORIAL HepG2 Assay for human Pregnane X Receptor (PXR) (AID 2283008; active means hit-call score of the fitted dose curve at least 0.9, where 1 is the maximum). The method in brief:
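HepG2 transfected (FuGene 6) with GAL4-UAS reporter units + PXR-Gal4 chimera; dosed 24 h. Total RNA → oligo(dT) RT → PCR → 6-FAM primer extension → HpaI cut → CE. Gain-of-signal vs DMSO.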

Assay [20] is described as follows: ATG_XTT_Cytotoxicity: Cytotoxicity Assessment in the Attagene TRANS-FACTORIAL HepG2 Assay (AID 2283584; active means hit-call score of the fitted dose curve at least 0.9, where 1 is the maximum). The method in brief:
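Viability endpoint from XTT after 24 h chemical exposure of reporter-transfected human HepG2 liver cells; signal loss fitted relative to DMSO negative control.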

Molecules are shown by their SMILES. Results filed as inconclusive are left out. Calls of active or inactive are those of the source. How the source made its calls, unless noted: active means hit-call score of the fitted dose curve at least 0.9, where 1 is the maximum; inactive means score below 0.9.

Transcription factor Sp1 (Homo sapiens), sequence (P08047 whole entry, looked up): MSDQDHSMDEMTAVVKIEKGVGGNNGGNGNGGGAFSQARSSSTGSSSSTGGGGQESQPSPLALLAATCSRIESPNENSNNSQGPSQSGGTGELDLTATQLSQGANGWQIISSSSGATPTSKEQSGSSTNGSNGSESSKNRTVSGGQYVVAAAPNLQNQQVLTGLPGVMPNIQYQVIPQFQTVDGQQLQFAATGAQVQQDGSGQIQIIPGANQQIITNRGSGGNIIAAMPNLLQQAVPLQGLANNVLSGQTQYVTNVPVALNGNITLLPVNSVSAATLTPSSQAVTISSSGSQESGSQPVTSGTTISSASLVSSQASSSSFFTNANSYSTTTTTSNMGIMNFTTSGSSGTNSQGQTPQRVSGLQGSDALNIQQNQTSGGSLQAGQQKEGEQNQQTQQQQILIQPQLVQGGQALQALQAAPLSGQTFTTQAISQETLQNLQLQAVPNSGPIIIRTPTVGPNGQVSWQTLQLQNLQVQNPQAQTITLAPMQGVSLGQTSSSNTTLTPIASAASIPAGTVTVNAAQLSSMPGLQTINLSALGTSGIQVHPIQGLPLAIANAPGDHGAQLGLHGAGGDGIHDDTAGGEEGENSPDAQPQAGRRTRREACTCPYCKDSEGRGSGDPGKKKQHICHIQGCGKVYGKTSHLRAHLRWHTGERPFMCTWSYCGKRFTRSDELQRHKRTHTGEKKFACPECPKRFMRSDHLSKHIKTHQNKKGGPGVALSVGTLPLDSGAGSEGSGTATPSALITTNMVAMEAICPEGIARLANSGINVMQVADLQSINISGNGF
Nuclear respiratory factor 1 (Homo sapiens), sequence (Q16656 whole entry, looked up): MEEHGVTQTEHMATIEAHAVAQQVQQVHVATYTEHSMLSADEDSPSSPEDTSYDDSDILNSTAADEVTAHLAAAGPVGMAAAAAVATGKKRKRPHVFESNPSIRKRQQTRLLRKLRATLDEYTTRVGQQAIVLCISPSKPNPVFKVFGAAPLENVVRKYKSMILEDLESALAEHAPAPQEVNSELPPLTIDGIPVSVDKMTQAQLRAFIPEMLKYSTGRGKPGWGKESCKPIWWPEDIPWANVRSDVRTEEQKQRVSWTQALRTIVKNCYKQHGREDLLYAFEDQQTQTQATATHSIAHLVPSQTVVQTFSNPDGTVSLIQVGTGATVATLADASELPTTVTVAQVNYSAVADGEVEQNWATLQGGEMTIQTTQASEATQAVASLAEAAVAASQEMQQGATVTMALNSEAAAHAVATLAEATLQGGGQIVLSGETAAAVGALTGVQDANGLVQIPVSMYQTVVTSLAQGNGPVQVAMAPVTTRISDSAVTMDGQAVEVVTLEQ
Transcriptional activator Myb (Homo sapiens), sequence (P10242 whole entry, looked up): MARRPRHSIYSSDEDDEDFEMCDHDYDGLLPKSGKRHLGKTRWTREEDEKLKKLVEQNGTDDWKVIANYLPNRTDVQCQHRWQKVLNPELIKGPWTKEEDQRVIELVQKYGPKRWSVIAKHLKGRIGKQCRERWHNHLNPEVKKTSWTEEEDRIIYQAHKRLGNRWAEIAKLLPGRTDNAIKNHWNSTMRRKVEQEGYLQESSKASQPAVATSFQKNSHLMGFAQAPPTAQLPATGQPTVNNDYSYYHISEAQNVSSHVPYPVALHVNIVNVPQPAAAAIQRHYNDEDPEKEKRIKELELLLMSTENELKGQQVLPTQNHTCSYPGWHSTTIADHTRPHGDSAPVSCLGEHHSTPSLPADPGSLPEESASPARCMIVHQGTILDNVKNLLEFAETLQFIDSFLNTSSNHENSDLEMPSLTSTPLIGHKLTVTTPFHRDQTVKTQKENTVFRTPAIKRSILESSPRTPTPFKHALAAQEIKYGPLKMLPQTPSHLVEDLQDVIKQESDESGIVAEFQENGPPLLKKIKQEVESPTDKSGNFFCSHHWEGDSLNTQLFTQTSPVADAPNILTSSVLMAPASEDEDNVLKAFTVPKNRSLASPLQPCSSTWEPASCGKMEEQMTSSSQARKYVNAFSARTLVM
Nuclear receptor subfamily 1 group I member 2 (Homo sapiens), sequence (O75469 whole entry, looked up, the tested form may be a part): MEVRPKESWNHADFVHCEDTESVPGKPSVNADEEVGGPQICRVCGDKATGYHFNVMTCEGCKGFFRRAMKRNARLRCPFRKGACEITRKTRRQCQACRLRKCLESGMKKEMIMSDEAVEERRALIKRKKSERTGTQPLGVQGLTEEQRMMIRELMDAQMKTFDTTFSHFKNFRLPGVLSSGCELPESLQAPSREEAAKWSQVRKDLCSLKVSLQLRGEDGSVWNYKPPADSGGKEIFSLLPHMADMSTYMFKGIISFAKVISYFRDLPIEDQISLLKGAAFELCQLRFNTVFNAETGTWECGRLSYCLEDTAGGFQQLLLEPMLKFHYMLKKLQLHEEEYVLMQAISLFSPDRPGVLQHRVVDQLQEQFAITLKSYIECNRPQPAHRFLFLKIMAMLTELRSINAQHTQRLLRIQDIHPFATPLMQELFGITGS
Cellular tumor antigen p53 (Homo sapiens), sequence (P04637 whole entry, looked up, the tested form may be a part): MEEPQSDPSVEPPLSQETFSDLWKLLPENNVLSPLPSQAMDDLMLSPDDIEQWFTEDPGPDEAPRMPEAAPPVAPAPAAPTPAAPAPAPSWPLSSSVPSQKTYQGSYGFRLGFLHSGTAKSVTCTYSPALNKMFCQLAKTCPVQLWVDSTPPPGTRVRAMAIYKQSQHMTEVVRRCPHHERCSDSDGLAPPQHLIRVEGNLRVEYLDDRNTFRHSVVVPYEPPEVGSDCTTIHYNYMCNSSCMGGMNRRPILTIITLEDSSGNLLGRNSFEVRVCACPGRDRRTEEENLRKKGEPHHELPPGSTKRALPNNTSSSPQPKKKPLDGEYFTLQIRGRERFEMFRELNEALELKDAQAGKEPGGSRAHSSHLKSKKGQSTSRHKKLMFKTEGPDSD
Signal transducer and activator of transcription 3 (Homo sapiens), sequence (P40763 whole entry, looked up): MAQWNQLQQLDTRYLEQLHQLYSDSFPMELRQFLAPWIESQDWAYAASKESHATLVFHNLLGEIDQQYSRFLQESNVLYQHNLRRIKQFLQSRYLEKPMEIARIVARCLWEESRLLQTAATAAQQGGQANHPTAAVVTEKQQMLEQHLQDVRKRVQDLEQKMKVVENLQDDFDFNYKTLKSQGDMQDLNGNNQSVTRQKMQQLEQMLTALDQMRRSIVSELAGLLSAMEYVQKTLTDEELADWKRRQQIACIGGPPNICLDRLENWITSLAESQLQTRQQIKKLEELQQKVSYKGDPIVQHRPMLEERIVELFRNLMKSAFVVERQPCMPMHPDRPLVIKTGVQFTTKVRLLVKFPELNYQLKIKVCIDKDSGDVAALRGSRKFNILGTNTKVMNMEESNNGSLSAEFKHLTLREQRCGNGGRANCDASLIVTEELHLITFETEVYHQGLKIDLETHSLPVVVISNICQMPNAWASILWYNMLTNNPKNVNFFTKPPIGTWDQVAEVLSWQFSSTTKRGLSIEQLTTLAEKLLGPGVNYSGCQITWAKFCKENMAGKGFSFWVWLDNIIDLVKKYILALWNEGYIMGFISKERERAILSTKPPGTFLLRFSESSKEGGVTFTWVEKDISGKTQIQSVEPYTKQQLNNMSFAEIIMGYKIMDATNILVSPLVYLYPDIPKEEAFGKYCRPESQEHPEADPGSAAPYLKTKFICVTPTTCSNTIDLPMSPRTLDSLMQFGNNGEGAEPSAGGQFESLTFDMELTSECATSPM
Hepatocyte nuclear factor 3-beta (Homo sapiens), sequence (Q9Y261 whole entry, looked up): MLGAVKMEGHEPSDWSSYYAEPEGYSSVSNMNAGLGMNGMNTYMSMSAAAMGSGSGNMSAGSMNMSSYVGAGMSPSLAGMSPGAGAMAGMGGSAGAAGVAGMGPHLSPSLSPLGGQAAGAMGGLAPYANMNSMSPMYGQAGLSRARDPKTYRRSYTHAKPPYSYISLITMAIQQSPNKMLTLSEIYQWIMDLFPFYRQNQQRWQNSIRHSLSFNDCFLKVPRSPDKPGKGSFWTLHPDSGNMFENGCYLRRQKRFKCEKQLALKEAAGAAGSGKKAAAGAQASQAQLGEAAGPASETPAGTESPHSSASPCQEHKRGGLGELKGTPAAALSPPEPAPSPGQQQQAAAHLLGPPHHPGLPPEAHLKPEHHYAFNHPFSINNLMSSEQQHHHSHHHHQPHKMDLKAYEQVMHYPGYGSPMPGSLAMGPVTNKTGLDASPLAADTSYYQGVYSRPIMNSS
Myc proto-oncogene protein (Homo sapiens), sequence (P01106 whole entry, looked up): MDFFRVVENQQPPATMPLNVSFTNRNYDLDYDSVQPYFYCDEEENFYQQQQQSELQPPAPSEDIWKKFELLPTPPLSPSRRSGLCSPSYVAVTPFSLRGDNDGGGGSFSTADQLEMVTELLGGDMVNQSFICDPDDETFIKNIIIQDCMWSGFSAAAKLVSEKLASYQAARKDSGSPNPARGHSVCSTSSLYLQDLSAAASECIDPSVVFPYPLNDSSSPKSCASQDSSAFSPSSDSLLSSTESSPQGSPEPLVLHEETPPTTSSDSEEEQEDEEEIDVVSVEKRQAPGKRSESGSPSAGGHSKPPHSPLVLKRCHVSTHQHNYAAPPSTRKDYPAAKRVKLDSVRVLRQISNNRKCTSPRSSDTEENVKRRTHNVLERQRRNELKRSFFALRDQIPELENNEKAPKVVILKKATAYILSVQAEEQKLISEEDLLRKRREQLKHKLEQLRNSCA

Turning to `O=C1NC(=O)C2CC=CCC12` (centres undefined), the result in [1], in [2], in assay [3], in assay [4], in assay [5] and in assay [6] was inactive. The result in [7], in assay [8], in assay [9], in [10], in assay [11] and in [12] was inactive. In addition, the call in assay [13], in assay [14], in assay [15], in assay [16], in assay [17] and in [18] was inactive. Moreover, the result in assay [19] and in assay [20] was inactive.

Regarding `CCCCCC1CCCC(=O)O1` (centres undefined), the outcome in [1], in [2], in assay [3], in assay [4], in assay [5] and in [6] was inactive. Moreover, the call in [7], in [8], in assay [9], in assay [10], in [11] and in assay [12] was inactive. Also, the outcome in assay [13], in assay [14], in [15], in assay [16], in assay [17] and in assay [18] was inactive. The outcome in [19] and in [20] was inactive.

Take `CC/C=C\CCCCCO`: the call in assay [1], in assay [2], in [3], in assay [4], in [5] and in [6] was inactive. Besides, the outcome in assay [7], in [8], in assay [9], in assay [10], in [11] and in assay [12] was inactive. The result in assay [13], in [14], in assay [15], in [16], in assay [17] and in [18] was inactive. Further, the result in [19] and in [20] was inactive.

For `CCCCNC(N)=O`, the outcome in assay [1], in [2], in assay [3], in [4], in assay [5] and in [6] was inactive. Also, the outcome in assay [7], in [8], in [9], in assay [10], in assay [11] and in [12] was inactive. Further, the call in assay [13], in assay [14], in [15], in [16], in assay [17] and in assay [18] was inactive. The result in [19] and in [20] was inactive.

For the molecule `O=[N+]([O-])c1ccccc1C(F)(F)F`, the molecule was classed as inactive in assay [1], in [2], in [3], in assay [4], in assay [5] and in [6]. The call in [7], in [8], in assay [9], in assay [10], in assay [11] and in assay [12] was inactive. Also, the molecule was called inactive in assay [13], in [14], in [15], in assay [16], in assay [17] and in [18]. Also, the outcome in [19] and in assay [20] was inactive.

For the molecule `c1cc[c]([Bi]([c]2ccccc2)[c]2ccccc2)cc1`, the molecule was called inactive in assay [1], in [2], in assay [3], in [4], in assay [5] and in assay [6]. The molecule was called inactive in assay [7], in [8], in [9], in assay [10], in assay [11] and in assay [12]. The result in [13], in assay [14], in assay [15], in [17] and in assay [20] was inactive. Moreover, the AC50 in assay [16] is 48.9 µM (active); in [19], 2.73 µM (active).
